Assay [1] in a line: qHTS assay to identify small molecule agonists of H2AX - cell viability counter screen (AID 1224847; calls by dose curve; also: nearly all actives have a fitted effect of over 30% in size; also: potency is read from the fitted curve at half-maximal effect). In a few lines:
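Viability of CHO-K1 (wild type) cells after 3 hr compound exposure was measured by CellTiter-Glo luminescence.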

A short description of assay [2]: qHTS assay to identify small molecule antagonists of the estrogen related receptor (ERR) signaling pathway from Tox21 library (AID 1224848). Also: potency is read from the fitted curve at half-maximal effect; nearly all actives have a fitted effect of over 50% in size. In a few lines: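 Cells: ERR line, 2,000/well; 6 h preincubation 37 C/5% CO2. Cpd in DMSO via pin tool; 18 h, 37 C. ONE-Glo, 30 min RT, luminescence.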
In general terms: Quantitative high-throughput screening tests each substance at several concentrations.

Assay [3] can be described thus: qHTS assay to identify small molecule agonists of the estrogen related receptor (ERR) signaling pathway from Tox21 library (AID 1224849; calls by dose curve; also: % is scaled to controls: 0 for no effect and ±100 for the full control effect; nearly all actives have a fitted effect of over 15% in size). The note with it: ERR reporter cell line, ONE-Glo luciferase, 18 h; at 92.4 µM (top of the series) unless noted. In a few lines:
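Agonist signal is luciferase luminescence from an ERR reporter cell line treated 18 h at 37 C with DMSO-dissolved compounds, read 30 min after ONE-Glo addition at room temperature.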

The nature of assay [4]: qHTS RealTime-Glo MT Cell Viability Assay in HepG2 cells - 24 hour (AID 1224867). Also: nearly all actives have a fitted effect of over 50% in size. Also: potency is read from the fitted curve at half-maximal effect. In a few lines:
(§1)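 Cells + NanoLuc/prosubstrate dispensed (600 cells/well) → 5 h at 37 C/5% CO2 → compounds in DMSO transferred → 40 h incubation at 37 C, luminescence read at 0, 8, 16, 24, 32, 40 h.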

Assay [5] in a line: qHTS RealTime-Glo MT Cell Viability Assay in HEK293 cells - 32 hour (AID 1224868). Also: nearly all actives have a fitted effect of over 50% in size. Also: potency is read from the fitted curve at half-maximal effect. The method in brief:
(§2)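 Tox21 10K qHTS, HEK293, 600 cells/well, RealTime-Glo reagent co-dispensed with cells; 5 h preincubation, compound by pintool, 37 C, luminescence at 0–40 h.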

A short description of assay [6]: A CellTox Green Cytotoxicity Assay to monitor cytotoxicity in HEK293 cells - 0 hour (AID 1224869). Also: % is scaled to controls: 0 for no effect and ±100 for the full control effect; nearly all actives have a fitted effect of over 50% in size. In a few lines: (§3)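 Cytotoxicity was tracked continuously in HEK293 cells by a DNA-binding dye excluded from viable cells. Compounds were transferred in DMSO 5 h after seeding; fluorescence was recorded at intervals up to 40 h.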
Assay [7] in a line: qHTS RealTime-Glo MT Cell Viability Assay in HepG2 cells - 40 hour (AID 1224870). Also: nearly all actives have a fitted effect of over 50% in size. Also: potency is read from the fitted curve at half-maximal effect. In a few lines: (§4)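 HepG2 cells mixed with RealTime-Glo MT reagents (NanoLuc plus cell-permeant prosubstrate) were seeded at 600 cells/well, incubated 5 h at 37 C/5% CO2, then pinned with compounds in DMSO; nonlytic luminescence tracked viability during 40 h treatment.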
Assay [8] in a line: qHTS RealTime-Glo MT Cell Viability Assay in HEK293 cells - 16 hour (AID 1224872). Also: nearly all actives have a fitted effect of over 50% in size. Also: potency is read from the fitted curve at half-maximal effect. The method in brief: as §2
Assay [9] can be described thus: qHTS RealTime-Glo MT Cell Viability Assay in HepG2 cells - 8 hour (AID 1224873). Also: nearly all actives have a fitted effect of over 55% in size. Also: potency is read from the fitted curve at half-maximal effect. In a few lines:
as §4

Assay [10] is described as follows: A CellTox Green Cytotoxicity Assay to monitor cytotoxicity in HEK293 cells - 24 hour (AID 1224875). Also: nearly all actives have a fitted effect of over 45% in size. Also: potency is read from the fitted curve at half-maximal effect. As to activity change: % is scaled to controls: 0 for no effect and ±100 for the full control effect. The method in brief:
as §3

Assay [11] can be described thus: qHTS RealTime-Glo MT Cell Viability Assay in HepG2 cells - 32 hour (AID 1224877). Also: nearly all actives have a fitted effect of over 55% in size. Also: potency is read from the fitted curve at half-maximal effect. The method in brief: as §1
The nature of assay [12]: A CellTox Green Cytotoxicity Assay to monitor cytotoxicity in HepG2 cells - 24 hour (AID 1224878). Also: nearly all actives have a fitted effect of over 45% in size. Also: potency is read from the fitted curve at half-maximal effect. As to Cytotoxicity: % is scaled to controls: 0 for no effect and ±100 for the full control effect. In a few lines: (§5)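 Real-time, homogeneous cytotoxicity readout: dead-cell DNA staining by CellTox Green in HepG2 monolayers, fluorescence measured at timed intervals up to 40 h of continuous compound exposure.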
Assay [13] is described as follows: A CellTox Green Cytotoxicity Assay to monitor cytotoxicity in HepG2 cells - 40 hour (AID 1224879). Also: nearly all actives have a fitted effect of over 40% in size. Also: potency is read from the fitted curve at half-maximal effect. The method in brief:
as §5

Assay [14] is described as follows: qHTS RealTime-Glo MT Cell Viability Assay in HEK293 cells - 0 hour (AID 1224880). Also: nearly all actives have a fitted effect of over 45% in size. Also: potency is read from the fitted curve at half-maximal effect. The method in brief:
(§6)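 Nonlytic bioluminescent viability monitoring. HEK293 at 600 cells/well with reagent; 5 h settle; compound transfer by pintool; plates held at 37 C and read at set time points.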

Assay [15] in a line: A CellTox Green Cytotoxicity Assay to monitor cytotoxicity in HEK293 cells - 32 hour (AID 1224881). Also: nearly all actives have a fitted effect of over 40% in size. Also: potency is read from the fitted curve at half-maximal effect. The method in brief:
as §3

Assay [16] in a line: A CellTox Green Cytotoxicity Assay to monitor cytotoxicity in HepG2 cells - 0 hour (AID 1224882). Also: % is scaled to controls: 0 for no effect and ±100 for the full control effect; nearly all actives have a fitted effect of over 35% in size. The method in brief:
as §5

Assay [17] is described as follows: qHTS assay to identify small molecule agonists of the hypoxia (HIF-1) signaling pathway (AID 1224846; active = well fitted activation curve with a large enough effect in the signal ratio in the repeat runs, not every such curve was filed as active; the % refers to the signal ratio; also: % is scaled to controls: 0 for no effect and ±100 for the full control effect). The method in brief: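 Steps: seed ME-180 HRE-bla cells (2,000/well, 0.5% dialyzed FBS); incubate 5 hrs at 37C; pin-transfer compounds or DMSO; incubate 17 hrs; add LiveBLAzer B/G substrate CCF4-AM; measure reporter activation by FRET.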
Assay [18] can be described thus: A CellTox Green Cytotoxicity Assay to monitor cytotoxicity in HEK293 cells - 40 hour (AID 1224871). Also: nearly all actives have a fitted effect of over 45% in size. Also: potency is read from the fitted curve at half-maximal effect. In a few lines: as §3
Assay [19] can be described thus: qHTS RealTime-Glo MT Cell Viability Assay in HEK293 cells - 40 hour (AID 1224874). Also: nearly all actives have a fitted effect of over 50% in size. Also: potency is read from the fitted curve at half-maximal effect. As to max response: % is scaled to controls: 0 for no effect and ±100 for the full control effect. The settings on record: RealTime-Glo luminescence; max response: hits give low values. In a few lines: as §6
Assay [20] can be described thus: A CellTox Green Cytotoxicity Assay to monitor cytotoxicity in HepG2 cells - 16 hour (AID 1224876). Also: nearly all actives have a fitted effect of over 45% in size. Also: potency is read from the fitted curve at half-maximal effect. The method in brief:
as §5

A number with no mark means an inactive call. Records with an inconclusive call do not appear. Active and inactive are the calls of the source. Unless noted, calls follow the shape of the dose curve; as a rule, active = well fitted curve in the direction sought with a large enough effect in the repeat runs; inconclusive = weak or mixed curves; inactive = no such curve, though single readings can be large; an effect the other way counts as inactive or inconclusive.

Turning to `CCc1nn(C)c(C(=O)NCc2ccc(C(C)(C)C)cc2)c1Cl`, the Potency is 56.6 µM (active) in assay [1], 0.0486 µM (active) in assay [2], 0.0347 µM (active) in assay [5] and 0.0871 µM (active) in assay [8]. For the same compound, the activity change, positive = activation in assay [3] was -58.3%. Further, the Potency result in [4], in [6], in assay [7], in assay [9], in [10] and in assay [11] was “inactive” throughout. In addition, the Potency result in [12], in [13], in assay [14], in assay [15] and in [16] was “inactive” each time.
Turning to `CC(=O)/C=C/c1ccc2c(c1)OCO2`, the result in assay [17] was inactive. In addition, the Potency in [2] was 43.5 µM (active); in assay [13] it was 49.2 µM (active). For the same compound, the activity change, positive = activation in [3] is -46.7%. Also, the Potency result in assay [4], in [5], in assay [6], in assay [7], in assay [18] and in [8] was “inactive” throughout. Moreover, the Potency entry in assay [9], in [10], in assay [11], in [14] and in assay [16] was “inactive” each time. The max response in assay [19] is -11.6%.
Turning to `COP(=O)(OC)SCn1c(=O)oc2cc(Cl)cnc21`, the compound was classed as inactive in assay [17]. Besides, the activity change, positive = activation in assay [3] was -27.7%. The Potency entry in assay [4], in [6], in assay [7], in assay [9], in [10] and in [11] was “inactive” throughout. Besides, the Potency entry in assay [12], in assay [14], in assay [15] and in assay [16] was “inactive” in each case. Further, in assay [13], the Potency was 49 µM (active).
On to `C[C@]12CC[C@H](O)C[C@H]1CC[C@@H]1[C@@H]2C[C@@H](O)[C@]2(C)[C@@H](C3=CC(=O)OC3)CC[C@]12O`, for which the Potency result in assay [1], in assay [4], in assay [6], in assay [7], in assay [18] and in assay [9] was “inactive” in each case. Also, the Potency result in assay [10], in [20], in assay [11], in [12], in [13] and in assay [14] was “inactive” each time. The Potency result in [15] and in assay [16] was “inactive” throughout. The Potency in assay [2] is 3.06 µM (active); in assay [5] it was 0.692 µM (active); in assay [19], 0.776 µM (active). Besides, the activity change, positive = activation in assay [3] is -63.4% (active).
As for `Cc1ccc(OP(=O)(Oc2ccccc2)Oc2ccccc2)cc1`, the compound was classed as inactive in [17]. In addition, the activity change, positive = activation in [3] was -20.3%. The Potency entry in assay [4], in [5], in assay [6], in assay [7], in assay [18] and in [8] was “inactive” in each case. Moreover, the Potency result in assay [9], in assay [10], in [20], in assay [11], in [12] and in assay [13] was “inactive” in each case. Further, the Potency entry in assay [14], in assay [15] and in assay [16] was “inactive” each time. Besides, in [19], the max response is -19.8%.
With `CC(C)(C)c1ccc(CSc2cnn(C(C)(C)C)c(=O)c2Cl)cc1`, the outcome in [17] was inactive. The activity change, positive = activation in [3] was -52.9%. Besides, the values for the Potency in assay [5], in assay [8] and in assay [13] were 0.011 µM (active), 0.436 µM (active) and 43.6 µM (active), respectively. The Potency entry in [6], in assay [7], in [18], in assay [10], in assay [20] and in [11] was “inactive” in each case. For the same compound, the Potency entry in assay [12], in assay [14], in assay [15] and in [16] was “inactive” each time.
Regarding `CCOC(=O)c1ccccc1S(=O)(=O)NC(=O)Nc1nc(Cl)cc(OC)n1`, in assay [17], the outcome was inactive. In addition, the Potency entry in assay [1], in assay [4], in assay [7], in [9], in [20] and in [11] was “inactive” in each case. The Potency entry in [12], in assay [13] and in assay [16] was “inactive” each time.
In the case of `CC(=O)OC1(c2ccccc2)CCN(CCc2ccccc2)CC1`, the call in [17] was inactive. In addition, the Potency entry in assay [4], in assay [6], in [7], in [9], in assay [10] and in [20] was “inactive” throughout. For the same compound, the Potency result in [11], in [12], in assay [14] and in assay [15] was “inactive” each time. Besides, the Potency in [5] is 31.6 µM (active); in assay [8] it was 25.1 µM (active); in assay [19], 28.2 µM (active).
Regarding `CC1(C)CN=C(NN=C(/C=C/c2ccc(C(F)(F)F)cc2)/C=C/c2ccc(C(F)(F)F)cc2)NC1`, the Potency was 25.3 µM (active) in assay [1]; 13.7 µM (active) in [2]; 17.4 µM (active) in assay [4]; 38.9 µM (active) in assay [5]; 15.5 µM (active) in assay [7]; 49 µM (active) in assay [18]. Further, the Potency is 49 µM (active) in [8]; 24.5 µM (active) in [9]; 24.5 µM (active) in [20]; 17.4 µM (active) in assay [11]; 19.5 µM (active) in assay [12]; 15.5 µM (active) in [13]. Further, the Potency in [15] is 54.9 µM (active). In addition, the activity change, positive = activation in [3] is -76.2%. Besides, the Potency entry in assay [6], in [14] and in assay [16] was “inactive” each time.
`CC(Cl)CN(C)C` (stereo not drawn): in [17], the compound was classed as inactive. The Potency entry in assay [1], in [4], in [7], in assay [9], in assay [20] and in assay [11] was “inactive” throughout. Further, the Potency entry in assay [12], in [13] and in assay [16] was “inactive” in each case.
With `CCCOCC(=Nc1ccc(Cl)cc1C(F)(F)F)n1ccnc1`, the outcome in [17] was inactive. Also, the Potency in assay [1] is 101 µM (active); in assay [5], 48.9 µM (active); in assay [18], 48.9 µM (active); in [8], 43.6 µM (active); in assay [19], 48.9 µM (active); in assay [10], 48.9 µM (active). Also, the results for the Potency in [20], in assay [12] and in assay [15] were 43.6 µM (active), 43.6 µM (active) and 48.9 µM (active), respectively. Also, the Potency entry in assay [14] and in assay [16] was “inactive” each time.
Consider `O=C1C=CC(=O)c2ccccc21`, for which the Potency is 20.1 µM (active) in assay [1]; 27.3 µM (active) in assay [2]; 21.9 µM (active) in assay [4]; 5.49 µM (active) in assay [5]; 24.5 µM (active) in [7]; 3.89 µM (active) in assay [18]. The Potency in assay [8] is 5.49 µM (active); in [9], 17.4 µM (active); in [19], 4.9 µM (active); in [10] it was 6.92 µM (active); in [20], 13.8 µM (active); in assay [11] it was 24.5 µM (active). In addition, the Potency in [12] was 12.3 µM (active); in assay [13], 12.3 µM (active); in assay [14] it was 12.3 µM (active); in assay [15], 6.16 µM (active). Also, the activity change, positive = activation in [3] was -74.8%. In addition, the Potency result in assay [6] and in assay [16] was “inactive” throughout.

(Values after PubChem BioAssay (Tox21).)
